{
  "source": "PubChem BioAssay AID463173",
  "about": "(ICCB-Longwood Screening Facility, Harvard Medical School, 2010)",
  "note": "About 4,300 (8.3%) of roughly 52,000 compounds were called active. No stated cut-off is given here; in the data, active means survival mostly below about 52% (no sharp cut-off); inactive means mostly above about 56%. Many of the other results were omitted from the sample, so actives are more common in it than they were.",
  "data": [
    {"system": "DeltatarO mutant", "assay": "growth inhibition of S. aureus wild type versus tarO mutant, primary screen, teichoic acid synthesis inhibitors, RN4220, OD600 (AID 463173)", "details": "OD600, 18 h, active compounds read low, screened at 18.75 µg/mL (by protocol)", "values": [
      {"molecule": "Cc1ccc(CNc2nc(-c3ccco3)nn2S(C)(=O)=O)cc1", "survival": "113% (inactive)"},
      {"molecule": "COc1ccc(CCNC(=O)c2ccc3c(c2)sc2nc(-c4ccccc4)cn23)cc1OC", "survival": "47% (active)"},
      {"molecule": "CCCOc1ccc(C(=O)N(Cc2cccs2)c2ccc(C)cc2)cc1", "survival": "70% (inactive)"},
      {"molecule": "Cc1ccc2nc3c(cc(C#N)c(=O)n3-c3nnc(SCc4ccc(F)cc4)s3)c(=O)n2c1", "survival": "72% (inactive)"},
      {"molecule": "O=C(Cn1c(=O)n(-c2ccccc2)c(=O)c2ccc(C(=O)NCc3ccc4c(c3)OCO4)cc21)Nc1ccc(F)cc1", "survival": "64% (inactive)"},
      {"molecule": "CCn1cc2nc(SCc3ccc(C)cc3)n(CCc3ccccc3)c(=O)c2n1", "survival": "78% (inactive)"},
      {"molecule": "Cc1ccc(C)c(N2CCN(C(=O)C3CCCN(S(=O)(=O)c4cccc5nonc45)C3)CC2)c1", "note": "(stereo not drawn)", "survival": "76% (inactive)"},
      {"molecule": "CCN(CC)C(=O)c1c(NC(=O)c2cccc(C)c2)sc2c1CCC(C)C2", "note": "(stereo not drawn)", "survival": "-1% (active)"},
      {"molecule": "Cc1ccc(C)c(N2CCN(C(=O)c3ccc4c(=O)n(CCc5ccccc5)c(=O)[nH]c4c3)CC2)c1", "survival": "55% (active)"},
      {"molecule": "Cc1ccccc1OCCCCn1c(CCNC(=O)C(C)(C)C)nc2ccccc21", "survival": "36% (active)"},
      {"molecule": "CCC(=O)N1CCc2cc(Br)cc(S(=O)(=O)CCC(=O)Nc3ccc(C)c(F)c3)c21", "survival": "86% (inactive)"},
      {"molecule": "CCOc1ccc(-c2cc(C(=O)NCc3ccccc3Cl)c3ccccc3n2)cc1", "survival": "89% (inactive)"},
      {"molecule": "OCCn1nnnc1-c1ccccc1", "survival": "85% (inactive)"},
      {"molecule": "Cc1cccc(Cn2c(SCc3ccc(C(=O)NC4CCCC4)cc3)nc3ccncc32)c1", "survival": "54% (active)"},
      {"molecule": "COc1ccc(Cl)cc1NC(=O)N1CCC(CN2CCc3ccccc3C2)CC1", "survival": "109% (inactive)"},
      {"molecule": "CCOc1ccc(NC(=O)Cn2cc(C(=O)c3ccc(F)cc3)c(=O)c3cc4c(cc32)OCCO4)cc1", "survival": "65% (inactive)"},
      {"molecule": "CCCN(CCC)C(=O)c1nn(C)c2c1CSc1ccc(C)cc1-2", "survival": "92% (inactive)"},
      {"molecule": "Cc1c(Cl)cccc1NC(=O)CN1C(=O)COc2ccc(S(=O)(=O)N3CCOCC3)cc21", "survival": "88% (inactive)"},
      {"molecule": "CCOC(=O)c1ccc(NC(=O)C(CC)Sc2nc3ccncc3[nH]2)cc1", "note": "(stereo not drawn)", "survival": "128% (inactive)"},
      {"molecule": "Cc1ccc(NC(=O)c2ccc(CNS(=O)(=O)c3ccc4c(c3)C(C)(C)C(=O)N4C)cc2)cc1C", "survival": "62% (inactive)"},
      {"molecule": "O=C(NCc1ccccc1Cl)c1ccc2oc(=O)n(Cc3ccccc3)c2c1", "survival": "72% (inactive)"},
      {"molecule": "CCOc1ccc(C(=O)N2CCC(c3ccncc3)CC2)cc1", "survival": "94% (inactive)"},
      {"molecule": "Cc1ccc(CNC(=O)c2c(-c3ccccc3F)noc2C)o1", "survival": "89% (inactive)"},
      {"molecule": "Cc1ccc(F)cc1NC(=O)CCSc1nc(-c2ccco2)cc(C(F)(F)F)n1", "survival": "48% (inactive)"},
      {"molecule": "Cc1nn(C(=O)c2cccc(Cl)c2)c(C)c1S(=O)(=O)N1CCOCC1", "survival": "82% (inactive)"},
      {"molecule": "Cc1oc2ccc(O)c(CN3CCN(C)CC3)c2c1C(=O)Nc1cccc(C(F)(F)F)c1", "survival": "81% (inactive)"},
      {"molecule": "Cc1ccc(C)c(CN2CCCN(Cc3ccccc3C)S2(=O)=O)c1", "survival": "87% (inactive)"},
      {"molecule": "CCOc1ccc(C2CC(=O)Nc3c2c(=O)nc(SCc2ccccc2C)n3C)cc1OC", "note": "(stereo not drawn)", "survival": "42% (active)"},
      {"molecule": "CC1=NN(c2ccc(N)cc2)C(=O)C1", "survival": "107% (inactive)"},
      {"molecule": "Cc1nn(CC(=O)NCc2ccc(N(C)C)cc2)c(=O)c2nn(-c3ccccc3)c(C)c12", "survival": "83% (inactive)"},
      {"molecule": "CC(C)c1ccc2occ(CC(=O)Nc3cccc(C(F)(F)F)c3)c2c1", "survival": "0% (active)"},
      {"molecule": "CCCCOc1ccc(Cn2c(=O)sc3ccccc32)cc1", "survival": "-1% (active)"},
      {"molecule": "O=C(Cn1c(=O)n(-c2ccc(Cl)cc2)c(=O)c2sc3ccccc3c21)NC1CCCC1", "survival": "90% (inactive)"},
      {"molecule": "O=C(CN1CCN(C2CCCCC2)C(=O)C1=O)Nc1ccc(Cl)cc1", "survival": "86% (inactive)"},
      {"molecule": "Cc1oc(-c2ccc(Cl)cc2)nc1CN1CCCC(C(=O)NCCc2ccc(Cl)cc2)C1", "note": "(stereo not drawn)", "survival": "54% (inactive)"},
      {"molecule": "CC(C)Nc1nc2c(S(=O)(=O)c3cccc(Cl)c3)nnn2c2ccsc12", "survival": "70% (inactive)"},
      {"molecule": "COc1ccccc1CCNC(=O)C(C)Sc1nc(-c2ccccc2)cc(C(F)(F)F)n1", "note": "(stereo not drawn)", "survival": "65% (inactive)"},
      {"molecule": "COc1ccccc1OCc1nnc(SCC(=O)N(C)C)o1", "survival": "52% (inactive)"},
      {"molecule": "CC(C)(C)C(=O)Nc1cc(-c2cccc(Br)c2)nn1-c1ccccc1", "survival": "81% (inactive)"},
      {"molecule": "COc1ccc(N2CCN(c3oc(/C=C/c4cc(OC)c(OC)c(OC)c4)nc3C#N)CC2)cc1", "survival": "49% (active)"},
      {"molecule": "CCOc1ccccc1C(=O)N1CCN(CCc2ccccn2)CC1", "survival": "67% (active)"},
      {"molecule": "Cn1c(=O)[nH]c(=O)c2c1nc(NCCO)n2CC(O)COc1ccccc1", "note": "(stereo not drawn)", "survival": "165% (inactive)"},
      {"molecule": "Cc1ccc(C)c(CSC2=NC(C)(C)Nc3ccccc32)c1", "survival": "80% (inactive)"},
      {"molecule": "Cc1nc2nc(NC(=O)C(C)C)[nH]n2c(=O)c1Cc1ccccc1", "survival": "98% (inactive)"},
      {"molecule": "Cc1cc(OC(C)C(=O)N(Cc2ccc(N(C)C)cc2)Cc2ccco2)ccc1Cl", "note": "(stereo not drawn)", "survival": "67% (inactive)"},
      {"molecule": "CC(C)OCCCn1c(SCc2ccccc2C#N)nc2c(sc3ccccc32)c1=O", "survival": "87% (inactive)"},
      {"molecule": "O=C(NC1CCCCC1)c1ccc2c(c1)N(Cc1cccc(Cl)c1)C(=O)c1ccccc1S2=O", "note": "(stereo not drawn)", "survival": "101% (inactive)"},
      {"molecule": "CCOc1ccc2nc(NC3=NCCC(=O)N3)nc(C)c2c1", "survival": "80% (inactive)"}
    ]}
  ]
}
